Screening data (PubChem BioAssay)
Only some compounds are listed: those with a hit (about 4% of all), similar ones and a draw of the others.
KKLEB tox = cytotoxicity in KKLEB CF airway cells, primary screen, cytotoxicity control for CF NF-kB inhibitor project, cell-based, uHTS, fluorescence assay plates. KKLEB CF airway cells viability, ATPlite luminescence, overnight; hits give low values; cells stimulated with P. aeruginosa culture filtrate. activity change (cytotoxicity), % at 5 µM. actives 0.36% (n = 360,000);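 active means corrected activity change at or below -50% at 5 µM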
TROY NFkB inh = inhibitors of TROY-driven NF-kB signaling, primary screen, Q293 LMP1-TROYcd cells, NF-kB luciferase, uHTS | actives 0.98% (n = 360,000) | inhibition, % at 10 µM | Q293 LMP1-TROYcd NF-kB luciferase reporter, 4 h;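 active means compounds whose plate-normalised and pattern-corrected inhibition of the luciferase reporter signal at the single screening dose is 50% or more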
HIF-2a block = HIF-2a reporter inhibitors, primary screen, luminescence, 786-0 RCC cells | AID 624352, 2012 | inhibition, % at 18.8 µM | 786-0 RCC cells HIF-2a reporter, luciferase luminescence, overnight | actives 0.72% (n = 360,000);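 active means inhibition of the luminescence signal of 40% or more relative to plate controls, in a single-dose primary screen at 18.75 µM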
CF NFkB block = inhibitors of PAF-induced NF-kB signaling, primary screen, cell-based, GFP fluorescence, uHTS; KKLEB NF-kB-GFP reporter, GFP fluorescence overnight; actives 0.86% (n = 360,000); AID 588850, 2011; inhibition, % at 5 µM;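 active means at least 50% inhibition at 5 µM, scaled per plate between neutral and stimulator controls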;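 further: PAF is a Pseudomonas aeruginosa culture filtrate used as stimulus; plate controls were PAF-stimulated DMSO wells for no effect and unstimulated DMSO wells for full effect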
Peg3 promoter = Peg3 promoter-driven luciferase inhibitors, primary screen, cell-based, HeLa, luciferase luminescence; HeLa PEG-Prom luciferase reporter, overnight; inhibition, % at 20 µM; actives 1.7% (n = 360,000); AID 588405, 2011;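 active means inhibition of at least 50% at 20 µM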
TWEAK Fn14 block = inhibitors of TWEAK-Fn14 signaling, primary screen, luciferase reporter cells, uHTS; TWEAK-stimulated Fn14 reporter cells, luciferase luminescence, 8 h; inhibition, % at 10 µM; actives 2% (n = 360,000); in the data active means inhibition above about 50%
Starred values were filed as active, the others as inactive; . = no result shown.

SMILES | KKLEB tox | TROY NFkB inh | HIF-2a block | CF NFkB block | Peg3 promoter | TWEAK Fn14 block
O=C(CCc1nnc2ccc(NCc3ccccc3)nn12)NC1CCCCC1 | -11 | -9 | 13 | -4 | 11 | -13
O=C(CCN1C(=O)/C(=C/c2ccccc2Cl)SC1=S)Nc1ccccn1 | -6 | -19 | -1 | -12 | -47 | -6
CNc1cncc(-c2ccc(OCCCN(C)C)nc2)n1 | 4 | 0 | -35 | 6 | -24 | 8
COc1ccc(CCNC(=O)CNS(=O)(=O)c2ccc(Cl)cc2)cc1 | 0 | -8 | 13 | 5 | 9 | -11
CCOC(=O)C1=C(C)Nc2ccc(C)cc2S1 | 1 | 22 | -32 | 2 | -6 | 96*
O=c1c(Cl)c(NCCCO)cnn1-c1nc2ccccc2[nH]1 | 5 | -10 | -99 | -7 | 99* | 50
O=C(COC(=O)/C=C/C(=O)OCC(=O)NC12CC3CC(CC(C3)C1)C2)NC12CC3CC(CC(C3)C1)C2 | -16 | 6 | 29 | 41 | 103* | -10
Cc1cc(NC(=O)c2cc(-c3ccccn3)nc3ccc(Br)cc23)no1 | -11 | 1 | 5 | 22 | 36 | -82
CCOc1ccccc1CNS(=O)(=O)c1ccc(-c2cnc(C3CC3)o2)cc1 | -28 | 56* | 23 | 46 | 17 | 33
COc1ccc(OCCCCn2c(CO)nc3ccccc32)cc1 | -2 | 11 | -4 | 0 | 8 | 69*
O=C(Nc1nc2ccc(F)cc2s1)c1cccc(S(=O)(=O)N2CCc3ccccc32)c1 | 11 | 33 | -96 | -7 | -62 | 57*
COc1ccc(-c2cc(CCCC(=O)NCc3ccccn3)no2)cc1 | -1 | 18 | -17 | 3 | -51 | 86*
Cc1ccc(OCc2nc(C#N)c(N3CCN(Cc4ccccc4)CC3)o2)cc1 | 6 | -8 | 11 | 8 | 25 | 103*
CC(=O)Oc1ccc(Cn2c(C)c(C(=O)NCc3ccccc3C(F)(F)F)sc2=O)cc1 | 2 | 6 | 2 | 4 | -9 | -4
Cc1cc(OCC(=O)N2CCN(c3ccccn3)CC2)cc(C)c1Br | -1 | -12 | 5 | 21 | 17 | 1
Cn1c(=O)c2c(n(C)c1=O)n(C)c(=O)n2C | 7 | -12 | -2 | -28 | -9 | 9
Cc1ccc(NC(=S)NNc2ncc(C(F)(F)F)cc2Cl)c(C)c1 | -1 | 21 | 27 | 17 | 23 | 9
O=C(CSc1ncnc2[nH]ncc12)Nc1nc(-c2ccc(F)c(F)c2)cs1 | 12 | 39 | -38 | 6 | 43 | 78*
O=[N+]([O-])c1ccc(N2CCCCC2)cc1NCCOc1ccccc1 | -24 | -27 | -86 | 15 | -40 | -11
O=C1C=C(Nc2ccccc2O)c2ccccc2C1=O | -64* | 2 | -10 | 64* | 28 | 17
COc1cc(NC(=S)Nc2ccc3c(c2)OCCO3)cc(OC)c1OC | 12 | 57* | -188 | -9 | -66 | 36
O=C(Nc1ccc(CN2CCOCC2)cc1)c1ccc(-c2cc(Cl)ccc2Cl)o1 | -3 | 51* | -10 | -9 | 20 | 76*
CCN(c1ccccc1)S(=O)(=O)c1cccc(C(=O)N(C)CC(=O)Nc2ccc(F)c(F)c2F)c1 | 7 | 21 | 16 | 12 | 34 | 13
CC(C)(C)NCCC(O)c1cc(C(F)(F)F)nc2c(C(F)(F)F)cccc12 (centres undefined) | -18 | -4 | -14 | 16 | 42 | -7
CCCCCc1cc(=O)oc2c(C(CCN3CCCC(C)C3)c3ccc(N(C)C)cc3)c(OC)cc(OC)c12 (centres undefined) | -7 | 17 | -7 | 26 | 94* | 0
CCCC[C@@H]1CNC(=O)C(=O)N1CCCCC1CCCCC1 | . | -5 | 5 | . | . | 6
Cc1ccc(C(=O)Cn2cnc3ccccc3c2=O)cc1 | 7 | 54* | -187 | -2 | -256 | -34
